Assay results taken from the supplement of paper PMC4894684.
Where “and” joins values, the source holds several entries; their conditions need not be identical. Equal entries are not always repeated. Structures can show the parent of a compound that is named as a salt. ± gives the standard deviation of the averaged measurements.

System: Toxoplasma gondii RH (in HFF)
Assay: parasite growth relative to the screen mean (all compounds = 100%); higher = less inhibition of parasite growth
Conditions: 5 µM; 72 h; oxygen 21 %
In short: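 RH β-Gal–GFP Toxoplasma at MOI 1:5 was used to infect confluent human foreskin fibroblasts in 96-well plates within 2 h of pin-transferring compounds to 5 µM final. After 72 h at 21% O2, parasite number was determined by CPRG β-Gal assay against standard curves on the same plate. Growth is relative to the screen mean and averaged over two screens, with all compounds = 100%.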

| SMILES | parasite growth |
| --- | --- |
| Cc1cc(NC(=O)Nc2ccc(N(C)C)cc2)c2cc(F)cc(F)c2n1 | 159 ± 3.7% |
| COc1cccc(/C=N/N=C/c2cccc(OC)c2)c1 | 135 ± 4.2% |
| CCCN(C/C=C/I)C1CCc2cccc(O)c2C1 (stereo not drawn) [8-Hydroxy-PIPAT oxalate] | 190 ± 23% |
| COC(=O)C1=C(C)NC(C)=C(C(=O)OCCSc2ccccc2)C1C (stereo not drawn) | 146 ± 12% |
| Cc1cc(Cn2cnc3c2CC(C(=O)O)N(C(=O)C(c2ccccc2)c2ccccc2)C3)ccc1N(C)C (stereo not drawn) | 130 ± 23% |
| CCn1c(=O)[nH]c2ccccc21 | 67.92 ± 0.3% |
| O=C(NCCNCC(O)COc1ccc(O)cc1)N1CCOCC1 (stereo not drawn) [Xamoterol hemifumarate] | 117 ± 12% |
| NC(=O)CCCCn1ccc(NC(N)=NCC(F)(F)F)n1 | 95.1 ± 10% |
| CC1(c2ccccc2)OC(C(=O)O)=CC1=O (stereo not drawn) [Acifran] | 114 ± 2.4% |
| N[C@@H](Cn1ccc(=O)n(Cc2ccccc2C(=O)O)c1=O)C(=O)O | 108% and 93.5% |
| CN1[C@@H](CC(=O)c2ccccc2)CCC[C@H]1C[C@H](O)c1ccccc1 [Lobeline hydrochloride] | 179 ± 40% |
| OCc1cc(C(O)CNCCCCCCOCCCCc2ccccc2)ccc1O (stereo not drawn) [Salmeterol] | 14.4 ± 11% |
| COC(=O)c1c(C)[nH]c(C)c1C(=O)c1ccccc1Cc1ccccc1 | 116 ± 37% |
| CNCCC(Oc1ccc(C(F)(F)F)cc1)c1ccccc1 (stereo not drawn) [Fluoxetine hydrochloride] | 20.9 ± 8.2% |
| c1ccc(N2CCN(Cc3nc4ccccc4[nH]3)CC2)nc1 [ABT 724 trihydrochloride] | 98.1 ± 12% |
| CCC(=O)NC1CCc2cccc(OC)c2C1 (stereo not drawn) | 84.3 ± 9.1% |
| CC1(C)NC(=O)N(c2ccc([N+](=O)[O-])c(C(F)(F)F)c2)C1=O [Nilutamide] | 150 ± 36% |
| NC(=O)N1C(=O)/C(=C(\O)c2cccs2)c2cc(Cl)ccc21 [Tenidap] | 134 ± 18% |
| COc1ccccc1N1CCN(CCCCNC(=O)c2ccc(-c3ccc(C(C)=O)cc3)cc2)CC1 | 156 ± 28% |

| SMILES | parasite growth |
| --- | --- |
| Cc1cc(I)ccc1Nc1c(C(=O)NOCC2CC2)cc(F)c(F)c1F | 107 ± 21% |
| Brc1c(NC2=NCCN2)ccc2nccnc12 | 128 ± 24% |
| COc1cc(SC)ccc1C(=O)N1CCC(Cc2ccccc2)CC1 | 112 ± 5.8% |
| Oc1c2ccccc2c2c3c(cccc13)N=N2 | 7.23 ± 4.4% |
| CCO/C(O)=C1\C(C)=NC(c2ccccc2)=C(C(=O)OCc2ccc([N+](=O)[O-])cc2)C1C#Cc1ccccc1 (stereo not drawn) | 67.4 ± 16% |
| Oc1ccc(/C=C/c2cc(O)cc(O)c2)cc1 [Resveratrol] | 112 ± 56% |
| CC(=O)N1CCN(c2ccc(OCC3COC(Cn4ccnc4)(c4ccc(Cl)cc4Cl)O3)cc2)CC1 (stereo not drawn) [Ketoconazole] | 186 ± 29% |
| NC(=O)N/N=C/c1ccc(Oc2ccc(F)cc2)cc1 | 145 ± 19% |
| COC1CCC(C(=O)c2ccc3nc4c(cc3c2)CCCO4)CC1 (stereo not drawn) | 136 ± 27% |
| C[C@](N)(Cc1ccc(O)c(O)c1)C(=O)O [L-(-)- α-Methyldopa] | 146 ± 39% |
| CC1=Nc2ccc(Cl)cc2S(=O)(=O)N1 [Diazoxide] | 77.6 ± 16% |
| Cc1cccc(CCN2CCC(C(=O)c3ccc(NS(C)(=O)=O)cc3)CC2)n1 [E-4031 dihydrochloride] | 150 ± 13% |
| Nc1nc(N)nc(-c2cc(Cl)ccc2Cl)n1 [Irsogladine maleate] | 127 ± 27% |
| CC(C)NCC(O)c1ccc2ccccc2c1 (stereo not drawn) [Pronethalol hydrochloride] | 117 ± 28% |
| Nc1ncnc2c1nc(Br)n2[C@@H]1O[C@@H]2COP(=O)(O)O[C@H]2[C@H]1O [8-Bromo-cAMP, sodium salt] | 125 ± 25% |
| c1nc(CC2CCNCC2)c[nH]1 [Immepip dihydrobromide] | 100.2 ± 0.4% |
| CC(=O)N(OCc1ccccc1)[C@H]1c2cc(C#N)ccc2OC(C)(C)[C@H]1O | 112 ± 33% |
| CNCCCC12CCC(c3ccccc31)c1ccccc12 [Maprotiline hydrochloride] | 54.1 ± 17% |
| CCOC(=O)c1ncn2c1CN(C)C(=O)c1cc(F)ccc1-2 [Flumazenil] | 84.5 ± 15% |
